Among the test systems are SK-MEL-2 melanoma; EKVX NSCLC; SN12C renal; UO-31 renal; TK-10 renal; ACHN renal; CAKI-1 renal; A498 renal; CCRF-CEM leukemia; RPMI-8226 leukemia; OVCAR-8 ovarian; OVCAR-5 ovarian; OVCAR-4 ovarian; SK-OV-3 ovarian; IGROV1 ovarian; OVCAR-3 ovarian; NCI/ADR-RES ovarian.
What all share (test): NCI-60 one-dose screen, 48 h (100 = growth as untreated, 0 = no growth, -100 = all killed)
For another experiment, the system named is MOLT-4 leukemia. The note with it: 10 µM unless noted.
In a further experiment the test system is SR leukemia. The note with it: 10 µM unless noted.
The test system of a further experiment is HS 578T breast. As to conditions: 10 µM unless noted.

SMILES strings stand for the structures. The panel holds about 83,000 compounds, 20% with a hit somewhere; the sample as a whole holds those more often.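 Plates (96-well) were seeded with cells, treated with compound at one concentration, and incubated for 48 hours before percent growth was determined.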 Unmarked numbers belong to inactive results. Activity calls are given as the source filed them. Rule for the calls: active = growth percent below 10; inactive = the rest.

For `COc1c(F)ccc(C(=O)Nc2ccc3nc(NC(=O)C4CCCN(S(=O)(=O)c5ccc(C(C)(C)C)cc5)C4)sc3c2)c1F` (centres undefined), the growth with SK-MEL-2 melanoma (10 µM unless noted) was 71.3%; in the experiment on EKVX NSCLC (10 µM unless noted) it was 59%; with SN12C renal (10 µM unless noted) it was 57%; in the experiment with UO-31 renal (10 µM unless noted), 44.3%; in the experiment with TK-10 renal (10 µM unless noted) it was 93.6%; with ACHN renal (10 µM unless noted), 63.4%. The growth in the experiment on CAKI-1 renal (10 µM unless noted) was 69.3%; in the experiment with A498 renal (10 µM unless noted), 84.7%; in the experiment on CCRF-CEM leukemia (10 µM unless noted), 57.9%; in the experiment on MOLT-4 leukemia, 29.7%; in the experiment on SR leukemia, 17.3%; in the experiment on RPMI-8226 leukemia (10 µM unless noted) it was 44.3%. The growth was 84.9% in the experiment with OVCAR-8 ovarian (10 µM unless noted); 81.3% in the experiment with OVCAR-5 ovarian (10 µM unless noted); 54% in the experiment with OVCAR-4 ovarian (10 µM unless noted); 80.8% with SK-OV-3 ovarian (10 µM unless noted); 55.5% in the experiment on IGROV1 ovarian (10 µM unless noted); 83.9% in the experiment on OVCAR-3 ovarian (10 µM unless noted). The growth is 58.2% in the experiment with HS 578T breast and 67.6% with NCI/ADR-RES ovarian (10 µM unless noted).
For the molecule `CC/C(=C(\c1ccc(O)cc1)c1ccc(OCCN(C)C(=O)COCCNC(=O)Cc2ccc3c(c2)CN([C@@H]2CCC(=O)NC2=O)C3=O)cc1)c1ccccc1`, the growth is 82.5% with SK-MEL-2 melanoma (1 µM); 56.8% in the experiment on SK-MEL-2 melanoma (10 µM); 103% with EKVX NSCLC (1 µM); 92.1% in the experiment with EKVX NSCLC (10 µM); 73.9% in the experiment on SN12C renal (1 µM); 38.1% with SN12C renal (10 µM). Moreover, the growth is 92% with UO-31 renal (1 µM); 91.6% in the experiment with UO-31 renal (10 µM); 105% with TK-10 renal (1 µM); 84.2% in the experiment with TK-10 renal (10 µM); 104% in the experiment with ACHN renal (1 µM); 102% with ACHN renal (10 µM). The growth with CAKI-1 renal (1 µM) was 99.2%; in the experiment on CAKI-1 renal (10 µM), 90.1%; with A498 renal (1 µM), 117%; with A498 renal (10 µM), 98.2%; in the experiment on CCRF-CEM leukemia (1 µM), -2.66% (active); with CCRF-CEM leukemia (10 µM) it was -7.62% (active). In addition, the growth is 83.7% with RPMI-8226 leukemia (1 µM); 51.8% in the experiment on RPMI-8226 leukemia (10 µM); 67.7% in the experiment on OVCAR-8 ovarian (1 µM); 15.1% in the experiment with OVCAR-8 ovarian (10 µM); 94.7% in the experiment with OVCAR-5 ovarian (1 µM); 65.5% in the experiment with OVCAR-5 ovarian (10 µM). The growth is 91.3% in the experiment with OVCAR-4 ovarian (1 µM); 38.7% with OVCAR-4 ovarian (10 µM); 81% with SK-OV-3 ovarian (1 µM); 57.8% in the experiment with SK-OV-3 ovarian (10 µM); 38.5% with IGROV1 ovarian (1 µM); 9.45% (active) with IGROV1 ovarian (10 µM). In addition, the growth is 85.9% with OVCAR-3 ovarian (1 µM), 54.8% in the experiment on OVCAR-3 ovarian (10 µM), 105% in the experiment with NCI/ADR-RES ovarian (1 µM) and 98.7% in the experiment on NCI/ADR-RES ovarian (10 µM).
As to `COC(=O)c1cc(C(=O)C(Br)Br)n2c1ccc1c3ccccc3ccc12`, the growth in the experiment with SK-MEL-2 melanoma (10 µM unless noted) is 104%; in the experiment on EKVX NSCLC (10 µM unless noted) it was 43.3%; in the experiment on SN12C renal (10 µM unless noted), 53.3%; in the experiment on UO-31 renal (10 µM unless noted) it was 37.8%; in the experiment on TK-10 renal (10 µM unless noted), 65.3%; in the experiment with ACHN renal (10 µM unless noted), 36.2%. For the same molecule, the growth with CAKI-1 renal (10 µM unless noted) is 58.3%; in the experiment with A498 renal (10 µM unless noted) it was 121%; with CCRF-CEM leukemia (10 µM unless noted) it was 35.6%; in the experiment with MOLT-4 leukemia it was 22.9%; with SR leukemia, 13.6%; in the experiment on RPMI-8226 leukemia (10 µM unless noted), 54.6%. Moreover, the growth in the experiment with OVCAR-8 ovarian (10 µM unless noted) is 38.6%; in the experiment with OVCAR-5 ovarian (10 µM unless noted), 64.4%; in the experiment on OVCAR-4 ovarian (10 µM unless noted), 48.8%; in the experiment with SK-OV-3 ovarian (10 µM unless noted), 75.4%; in the experiment on IGROV1 ovarian (10 µM unless noted), 32.1%; with OVCAR-3 ovarian (10 µM unless noted), 77%. In addition, the growth was 44.3% in the experiment with HS 578T breast and 70.3% in the experiment with NCI/ADR-RES ovarian (10 µM unless noted).
In the case of `Fc1ccc(F)c(CNc2nc(SCCN3CCOCC3)nc3c2cnn3CC(Cl)c2ccc(Br)cc2)c1` (centres undefined), the growth in the experiment on SK-MEL-2 melanoma (10 µM unless noted) is 5.82% (active); with EKVX NSCLC (10 µM unless noted) it was 45.1%; in the experiment on SN12C renal (10 µM unless noted) it was 28.9%; in the experiment on UO-31 renal (10 µM unless noted), 9.3% (active); with TK-10 renal (10 µM unless noted) it was 44.8%; in the experiment with ACHN renal (10 µM unless noted), 10.6%. Further, the growth is 26.7% in the experiment on CAKI-1 renal (10 µM unless noted); 64.8% in the experiment with A498 renal (10 µM unless noted); 11.1% in the experiment on CCRF-CEM leukemia (10 µM unless noted); -22.6% (active) in the experiment on MOLT-4 leukemia; 0.635% (active) in the experiment on SR leukemia; 2.73% (active) in the experiment on RPMI-8226 leukemia (10 µM unless noted). Moreover, the growth is 31.9% with OVCAR-8 ovarian (10 µM unless noted); 63% with OVCAR-5 ovarian (10 µM unless noted); 23.2% in the experiment on OVCAR-4 ovarian (10 µM unless noted); 47% in the experiment on SK-OV-3 ovarian (10 µM unless noted); 45.6% in the experiment on IGROV1 ovarian (10 µM unless noted); 45.2% in the experiment on OVCAR-3 ovarian (10 µM unless noted). Further, the values for the growth with HS 578T breast and in the experiment with NCI/ADR-RES ovarian (10 µM unless noted) were 23.4% and 22.8%, respectively.
Consider `Cc1cccc(C)c1Nc1nnc(-c2c[nH]c3ccccc23)o1`, for which the growth is 99.5% in the experiment with SK-MEL-2 melanoma (10 µM unless noted); 74.6% with EKVX NSCLC (10 µM unless noted); 87.8% in the experiment on SN12C renal (10 µM unless noted); 65.3% in the experiment with UO-31 renal (10 µM unless noted); 148% in the experiment with TK-10 renal (10 µM unless noted); 93.9% in the experiment on ACHN renal (10 µM unless noted). Besides, the growth with CAKI-1 renal (10 µM unless noted) is 82.7%; in the experiment on A498 renal (10 µM unless noted), 134%; in the experiment on CCRF-CEM leukemia (10 µM unless noted) it was 106%; in the experiment with MOLT-4 leukemia, 91.1%; in the experiment with SR leukemia, 91.5%; with RPMI-8226 leukemia (10 µM unless noted), 86%. The growth with OVCAR-8 ovarian (10 µM unless noted) is 101%; with OVCAR-5 ovarian (10 µM unless noted), 103%; with OVCAR-4 ovarian (10 µM unless noted), 102%; with SK-OV-3 ovarian (10 µM unless noted), 76.9%; in the experiment on IGROV1 ovarian (10 µM unless noted), 89%; in the experiment with OVCAR-3 ovarian (10 µM unless noted), 121%. The growth is 95.9% in the experiment on HS 578T breast and 94.9% in the experiment on NCI/ADR-RES ovarian (10 µM unless noted).
As for `Cc1nc(N)ncc1-c1ccc2ncnc(N3CCc4cc(F)c(Cl)cc43)c2c1`, the growth was 100% in the experiment with SK-MEL-2 melanoma (10 µM unless noted); 20.3% in the experiment on EKVX NSCLC (10 µM unless noted); 54.9% in the experiment with SN12C renal (10 µM unless noted); 27.6% with UO-31 renal (10 µM unless noted); 5.99% (active) in the experiment with TK-10 renal (10 µM unless noted); 27.2% with ACHN renal (10 µM unless noted). Further, the growth with CAKI-1 renal (10 µM unless noted) was 14.1%; in the experiment with A498 renal (10 µM unless noted), 25.3%; with CCRF-CEM leukemia (10 µM unless noted), 77.8%; in the experiment with MOLT-4 leukemia, 11.1%; in the experiment on SR leukemia it was 45.1%; in the experiment with RPMI-8226 leukemia (10 µM unless noted), 59.5%. Further, the growth is 65.4% in the experiment on OVCAR-8 ovarian (10 µM unless noted); 49.7% with OVCAR-5 ovarian (10 µM unless noted); 59.6% in the experiment on OVCAR-4 ovarian (10 µM unless noted); 56.5% in the experiment on SK-OV-3 ovarian (10 µM unless noted); -10.1% (active) in the experiment on IGROV1 ovarian (10 µM unless noted); 52% in the experiment with OVCAR-3 ovarian (10 µM unless noted). Moreover, the growth was 20.1% in the experiment with HS 578T breast and 62.7% in the experiment on NCI/ADR-RES ovarian (10 µM unless noted).

Source of the values: PubChem BioAssay (NCI).
